Screens as filed in PubChem BioAssay.
Hits are enriched below; roughly 3.8% of the tested compounds scored in any of these assays.
esBAF inh = SWI/SNF esBAF complex inhibition; hit rate 2% among 350,000; mouse ES cells, Bmi1-luciferase knock-in reporter, 24 h; 100% = twice the neutral-well signal; reporter increase, % at 12.5 µM; in the data active = activation above about 40%; inconclusive = no clear call, values can overlap the other calls;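 note: 0% = median of the plate's neutral control wells and 100% = double that signal; a rise in the Bmi1 reporter signal indicates esBAF inhibition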
HSF1 activator = increases HSF-1 driven luciferase reporter signal; NIH3T3-HGL HSF-1 luciferase reporter, MG132, 8 h; 100% = twice DMSO control signal; activation, % at 9 µM; hit rate 1.7% among 300,000;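 active = mean replicate activation of at least 50% with a set share of replicates each reaching 50%; inconclusive = only one of those two conditions met; inactive = mean below 50% and too few replicates reaching it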;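 note: 0% = median of the neutral control wells and 100% = twice that signal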
Wnt bcat act = Wnt/beta-catenin pathway activation; Wnt/beta-catenin reporter cell assay, activator, plate reader; activation, % at 9.35 µM; hit rate 1.2% among 300,000; in the data active = activation above about 30%, passing the limit was not always enough; inconclusive = no clear call, values can overlap the other calls;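 note: 0% = neutral control wells and 100% = positive control wells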
HSF1 inh = HSF1 inhibition; NIH3T3-HGL HSE-luciferase, MG132-induced, luminescence 8 h; hits give low values; activity change, negative = inhibition, % at 7.5 µM (by protocol); hit rate 0.77% among 300,000;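 active = more than half of replicate wells show activity change below -50%, luminescence cut by over half; inconclusive = some wells, but at most half, below -50%; inactive = no replicate well below -50%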;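 note: luciferase reports HSF-1 transcriptional activity via heat shock element; 0% = median of DMSO wells and -100% = zero luminescence signal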
MITF act = increases MITF-driven TRPM1 promoter luciferase signal; AID 588334; activation, % at 12.5 µM; SK-MEL-5 TRPM1-promoter luciferase, 24 h; % of positive control, neutral wells = 0; hit rate 0.75% among 300,000;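 active = mean activation of at least 80% with every replicate also reaching 80%; inconclusive = mean reaches 80% but some replicate falls short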;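 note: 0% = neutral control wells and 100% = parthenolide positive control wells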
The depositor's hits bear a star; ? = inconclusive; · = no result shown.

SMILES	esBAF inh	HSF1 activator	Wnt bcat act	HSF1 inh	MITF act
C[C@H]1CN([C@@H](C)CO)S(=O)(=O)c2ccc(-c3cccnc3)cc2O[C@@H]1CN(C)Cc1ccncc1	-4	·	·	·	·
COC(=O)C[C@@H]1C=C[C@H](NC(=O)c2ccccc2)[C@H](CO)O1	-1	·	·	·	·
Cc1ccc(NC(=O)c2sc3ccccc3c2Cl)nc1	-50	14	19	-1	-15
Nc1cc(-c2ccc(Cl)cc2)nn1-c1ccccc1	58*	12	49*	4	119*
Cc1occc1C(=O)N/N=C/c1ccc(-c2ccccc2)cc1	-7	34	21	6	40
COc1ccccc1/C=C/C(=O)NCCC1=CCCCC1	·	37	53*	19	48
CC(C=NNc1ccc([N+](=O)[O-])cn1)=Cc1ccccc1	-8	·	64*	·	78
CC1CCCN(S(=O)(=O)c2ccc(NC(=O)CNC3CCCC3)cc2)C1 (stereo not drawn)	6	-11	6	-8	6
Cc1ccc(N2CN=c3s/c(=C\c4ccccn4)c(=O)n3C2)cc1	77*	-59	3	-52*	51
C[C@@H]1CN([C@H](C)CO)C(=O)c2cc(NC(=O)NC3CCCCC3)ccc2O[C@@H]1CN(C)Cc1ccccc1	3	·	·	·	·
CC(C)NC(=O)N1[C@H](CO)[C@@H]2c3ccccc3NC[C@@H]21	-9	·	·	·	·
Cc1noc(C)c1S(=O)(=O)N(C)C[C@@H]1OCCCC[C@H](C)Oc2ccc(NS(=O)(=O)c3ccc(Cl)cc3)cc2C(=O)N([C@H](C)CO)C[C@@H]1C	11	·	·	·	·
O=C(NCC[C@H]1CC[C@H](NC(=O)C2CC2)[C@H](CO)O1)c1cnccn1	-1	·	·	·	·
COCC(=O)n1nc(-c2ccccc2)nc1NCc1ccc(N(C)C)cc1	50*	2	10	21	46
CCOC(=O)c1cnc2c(ccc3ccccc32)c1N	45*	29	10	33	·
O=C(/C=C/c1cccc([N+](=O)[O-])c1)NC(=S)Nc1ccc(CN2CCOCC2)cc1	·	136*	-7	84	-4
Cc1nc2ccc(NC(=S)NCc3ccccc3)cc2nc1C	41*	20	-2	8	54
CCN(CC)CCNC(=O)CSc1c2c(nc3cc(Cl)ccc13)CCCC2	·	?	·	69	17
C[C@@H]1CN([C@@H](C)CO)C(=O)c2cccc(NS(=O)(=O)c3ccccc3)c2O[C@@H]1CN(C)Cc1ccncc1	-5	·	·	·	·
CN(C)c1cccc(C(=O)NNC(=O)CN2C(=O)C3CC=CCC3C2=O)c1 (stereo not drawn)	42*	·	4	·	47
COc1ccc(NC(=O)c2cc(C3CC3)on2)c(OC)c1	53*	-31	-3	-13	·
Cc1ccc(Nc2nc(N)nc(CSC(=S)N3CCOCC3)n2)cc1	-12	37	·	14	·
Cc1noc(C)c1NC(=O)Nc1ccc2c(c1)C(=O)N([C@@H](C)CO)C[C@H](C)[C@@H](CN(C)C(=O)Nc1ccc3c(c1)OCO3)OCCCC[C@H](C)O2	-1	·	·	·	·
Cc1ccc(C(=O)CSc2ccccn2)cc1	49*	53*	·	31	65
CCN(CC)C(=O)Nc1cnc2ccccc2c1	-8	23	·	6	12
SMILES	esBAF inh	HSF1 activator	Wnt bcat act	HSF1 inh	MITF act
CCCN(C)C[C@@H]1Oc2cc(-c3ccc(C#N)cc3)ccc2S(=O)(=O)N([C@@H](C)CO)C[C@@H]1C	-1	·	·	·	·
C=C(C)C1Cc2cc3ccc(=O)oc3cc2O1 (stereo not drawn)	·	1	·	7	38
CC1=CC(=O)C=C(C)C1=NOC(=O)/C=C\c1ccccc1	·	65*	-3	42	-1
C[C@@H]1CN([C@H](C)CO)C(=O)Cc2cc(NS(=O)(=O)c3ccc(F)cc3)ccc2O[C@@H]1CN(C)C(=O)Nc1ccc(F)cc1	1	·	·	·	·
C[C@@H]1CCCCO[C@@H](CN(C)S(C)(=O)=O)[C@H](C)CN([C@H](C)CO)C(=O)c2cc(NC(=O)c3ccccc3)ccc2O1	-11	·	·	·	·
CC(=O)Oc1ccc2c(=O)c(-c3ccccc3)coc2c1	·	38	41*	3	63
CCOC(=O)N1CCC(NC(=O)CN2C(=O)CSc3nc(C)cc(C)c32)CC1	7	-78	0	-71*	0
C=CCn1c(O)c(C2=c3ccccc3=NC2=O)s/c1=N/c1nccs1	-1	15	-4	0	·
CN(C)c1ccc(/C=N/NC(=O)c2ccco2)cc1	-5	37	42*	3	44
CC(C)c1nnc(NC(=O)c2cc3ccccc3o2)s1	23	39	27	24	108*
CCCn1c(O)c(C=Nc2ccccc2)sc1=S	81*	15	0	26	79
c1csc(-c2cnc3ccccc3n2)c1	·	53*	55*	11	·
CCCC(=O)Nc1ccc2c(c1)OC[C@@H](C)N(CC1CCCC1)C[C@H](C)[C@H](OC)CN(C)C2=O	-6	·	·	·	·
O=C(OCn1ncc(Br)c(Br)c1=O)c1ccc(F)cc1	-77	-95	·	-94*	-85
CSc1ccc(NC(=O)Nc2cc(C)ccn2)cc1	-65	12	29	-6	36
Cc1cc(C)n2nc(N)c(N=Nc3cccc(Cl)c3)c2n1	·	56*	-2	7	21
CN=c1scc(-c2ccccc2F)n1/N=C/c1ccc(O)c(O)c1O	-78	-69	-7	-65*	-86
CCOC(=O)Cn1c(COc2ccccc2OC)[n+](C)c2ccccc21	1	-85	-3	-84*	·
O=C(/C(=C(\O)c1ccccc1)c1nc2ccccc2[nH]1)c1ccccc1	-1	-4	1	-2	24
Cn1cc(CNC(=O)c2ccc3nc(Cc4ccccc4F)oc3c2)cn1	·	41	13	21	84*
O=C(Nc1cccc(Cl)c1)N[C@@H]1CC[C@@H](CCNC(=O)C2CC2)O[C@@H]1CO	-7	·	·	·	·
Cc1ccc(/C=C(/C#N)c2nc(CCN3C(=O)c4ccccc4C3=O)cs2)cc1	-2	-65	-5	-53*	·
C[C@@H]1CN([C@H](C)CO)C(=O)c2cc(NC(=O)Nc3cccc4ccccc34)ccc2O[C@@H](C)CCCCO[C@@H]1CN(C)C(=O)NC1CCCCC1	6	·	·	·	·
Cc1noc(C)c1NC(=O)Nc1cccc2c1O[C@@H](CN(C)C(=O)Nc1ccc3c(c1)OCO3)[C@H](C)CN([C@@H](C)CO)C2=O	1	·	·	·	·
O=C(Cn1nc2ccccc2n1)N/N=C/c1cc([N+](=O)[O-])ccc1O	-2	-63	1	-53*	-24
O=c1c2c3c(sc2nc2n1CCCC2)CCCC3	48*	11	·	4	-1
